Bioassay records (PubChem BioAssay)
This is a sample that favours compounds with a hit; in the whole collection about 19% have one here.
Shiga inhibitor: Shiga toxin inhibition | hit rate 9.2% among 290,000 | Vero cells, Shiga toxin protein synthesis inhibition reporter | AID 2315 | inhibition, % at 38.7 µM; in the data active means inhibition mostly above about 28%, no sharp cut-off; inactive means mostly below about 43%
Pf growth 48h: inhibits P. falciparum growth in the first generation, 48 h | hit rate 5.9% among 310,000 | AID 504832 | Potency, µM (top dose mostly 28.7 µM), most hits filed as inhibitors | P. falciparum luciferase growth in erythrocytes, 48 h
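Growth was read as firefly luciferase luminescence after a 48 h, 37 C, 5% CO2 exposure of compounds to reporter-bearing P. falciparum cultures (0.1% parasitemia, 2% hematocrit final) in Albumax-supplemented RPMI 1640.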
SARS PLpro yeast: blocks SARS-CoV papain-like protease in a yeast assay; hit rate 0.19% among 330,000; Potency, µM (titrated, usually from 32.9 µM), actives largely listed as activators; AID 485353; S. cerevisiae expressing SARS-CoV PLpro, growth rescue; calls by dose curve; further: nearly all actives have a fitted effect of over 55% in size
Cycloheximide cs: affects cycloheximide protein synthesis inhibition readout, counter-screen; cell reporter, cycloheximide protein synthesis inhibition counterscreen; hit rate 12% among 300,000; max response, %; in the data active means max response mostly above about 13%, no sharp cut-off; inactive means mostly below about 14%; further: read at 38.3 µM for the half of the compounds with a filed dose
Pf growth 96h: P. falciparum growth inhibition at 96 hours | Potency, µM (titrated, usually from 28.7 µM), actives largely listed as inhibitors | AID 504834 | hit rate 6.9% among 320,000 | P. falciparum luciferase reporter growth, 96 h
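Plates of compound plus infected erythrocytes (2% hematocrit, 0.05% parasitemia final) incubate 96 hours, 37 C, 5% CO2. Detection reagent added; reduced luminescence from the parasites' luciferase reporter flags inhibition.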
AMA1 RON2 block: AMA1-RON2 (P. falciparum) interaction inhibition; AlphaScreen AMA1-biotinylated RON2 peptide binding; Potency, µM (doses to about 58.2 µM), most hits filed as inhibitors; hit rate 0.2% among 360,000; further: nearly all actives have a fitted effect of over 45% in size
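AMA1 (3D7) with his tag at 25 nM final met compounds first, then biotinylated RON2 peptide at 25 nM; detection used donor plus acceptor beads, 10 µg/mL apiece, read by AlphaScreen after 30 min at room temperature.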
Of the large screens only hits and unclear results are named; the others gave an inactive call. Unless noted, the call rests on the fitted dose curve; in most records, active means well fitted curve in the direction sought with a large enough effect; inconclusive means small, poorly fitted or top-dose-only effect, or another doubt; inactive means no such curve, though single readings can be large; an effect the other way counts as inactive or inconclusive.

Cc1cc(-n2cnc(-c3cn[nH]c3C)n2)no1	Shiga inhibitor 72
COC(=O)c1nnn(-c2cccc(Cl)c2)c1C(=O)OC	none
O=C(O)c1ccc(S(=O)(=O)N[C@H](Cc2ccc(O)cc2)C(=O)O)cc1	none (no result: AMA1 RON2 block)
COc1cccc(C(=O)N2CCC[C@@H]2C(=O)N2CCC[C@@H]2C(=O)NCc2ccccc2Cl)c1	none (no result: Shiga inhibitor, Pf growth 48h, SARS PLpro yeast, Cycloheximide cs, Pf growth 96h)
Cc1ccc(Cn2nc(C)cc2C(=O)Nc2ccc(Cl)cc2)cc1	Shiga inhibitor 72, Pf growth 48h inconclusive, Cycloheximide cs 39, Pf growth 96h inconclusive
N#Cc1ccc(C23CC4(C2)[C@H](CN(Cc2ccc(-c5ccccc5)cc2)[C@@H]4c2ccccc2)C3c2ccc(C(F)(F)F)cc2)cc1 (stereo partly specified)	Pf growth 48h 15µM, Pf growth 96h inconclusive
CCn1c(NC(=O)c2ccc(C)cc2)c2ccccc2nc1=O	none
O=C(CN1C(=O)c2ccccc2C1=O)Nc1cccc(Cl)c1	Pf growth 96h inconclusive
Cc1ccsc1/C=N\NC(=O)CC(=O)NCc1ccccc1	none
CCCCC(=O)NC(c1ccc(OC)c(OC)c1)c1c(O)ccc2ccccc12 (stereo unspecified)	Pf growth 48h inconclusive, Pf growth 96h 12µM
O=C(COC(=O)c1ccccc1Br)NCC1CCCCC1	none (no result: Shiga inhibitor, Pf growth 48h, Cycloheximide cs, Pf growth 96h)
CCc1cccc(C)c1NC(=O)CN1CCN(S(=O)(=O)c2ccc(C(C)(C)C)cc2)CC1	Pf growth 48h 1.65µM, Pf growth 96h 0.928µM (no result: Shiga inhibitor, SARS PLpro yeast, Cycloheximide cs)
CN(C)c1cccc(C(=O)NC2CCCc3ccccc32)c1 (stereo unspecified)	Pf growth 48h inconclusive, Pf growth 96h inconclusive
COc1cccc(CNC(=O)c2ccc(C(=O)NCc3cccc(OC)c3)cc2)c1	SARS PLpro yeast inconclusive
COC(=O)c1cccc(/C=N/NC(N)=S)c1O	Pf growth 48h inconclusive, Cycloheximide cs 27, Pf growth 96h inconclusive
O=C1CCC(c2ccc3ccccc3c2)O1 (stereo unspecified)	none (no result: Shiga inhibitor, Pf growth 48h, SARS PLpro yeast, Cycloheximide cs, Pf growth 96h)
COCCn1nnnc1C(CC(C)C)N1CCN(C(=O)c2ccco2)CC1 (stereo unspecified)	none
Cc1cccc(-c2nnc(SCC(=O)N3CCOCC3)o2)c1	Shiga inhibitor 71, Cycloheximide cs 21, Pf growth 96h inconclusive
CCOC(=O)c1sc(-c2ccc(OC)cc2)cc1NC(C)=O	none
CC1=Nc2cc(Cl)ccc2Oc2ccccc21	Pf growth 96h 2.1µM
OCCC1CN(CC2CCCCC2)CCN1C1CCCC1 (stereo unspecified)	none (no result: Shiga inhibitor)
CCOC(=O)C1CCCN(C(=S)NC2CCCC2)C1 (stereo unspecified)	none
O=C(CCc1nnc(COc2ccccc2)o1)NCc1ccccc1C(F)(F)F	Cycloheximide cs 17
Cn1c(CNC(=O)C(Cc2ccccc2)NC(=O)c2ccccc2F)cc(=O)n(C)c1=O (stereo unspecified)	none
CCOC(=O)/C(=N/Nc1ccccc1)c1csc(Nc2ccccc2)n1	Pf growth 96h inconclusive (no result: Pf growth 48h)
C/C(=N\NC(=O)c1c(Cl)c(C)nn1C)c1cccc(NC(=O)C2CCCC2)c1	Cycloheximide cs 14.3, Pf growth 96h inconclusive
Cn1cc(CC(=O)N2CCN(c3ccc(Cl)cc3)CC2)c2ccccc21	Pf growth 96h 12µM
CCN(C(=O)c1cc2c(=O)n3cccc(C)c3nc2n1CCCOC)C1CCCCC1	Pf growth 48h inconclusive, Pf growth 96h 9.3µM
O=C(N/N=C/C(Br)=C/c1ccccc1)c1cc(-c2ccco2)[nH]n1	Shiga inhibitor 39.0
O=C(O)c1ccccc1NC(=O)C1CCN(S(=O)(=O)c2cccc3nsnc23)CC1	none
Cc1ccccc1-n1c(SCC(=O)NC(N)=O)nc2sc(-c3ccccc3)cc2c1=O	Pf growth 48h inconclusive, Cycloheximide cs 18.1, Pf growth 96h inconclusive
O=C(Nc1ccccc1)C1COc2ccccc2O1 (stereo unspecified)	Shiga inhibitor 57, Cycloheximide cs 22
Cn1nnc(NC(=O)/C=C/c2ccco2)n1	none
COc1ccc(-c2cn(CCC(=O)NCc3ccc(C)cc3)c(-c3ccncc3)n2)cc1	Pf growth 96h inconclusive
CCOCCOc1nc2c(c(=O)n(C)c(=O)n2C)n1Cc1ccc(C)cc1	none
C/C(CC(=O)N1CCN(C=O)CC1)=N\NC(=O)c1ccc(Cl)cc1	Cycloheximide cs 11, Pf growth 96h inconclusive
COc1ccc(-n2c(COc3ccc(C)cc3)n[nH]c2=S)cc1	Pf growth 96h 0.47µM
CN(Cc1ccco1)C(=O)[C@H](Cc1ccccc1)NC(=O)CC[C@H]1O[C@@H](n2ccc(=O)[nH]c2=O)[C@H](O)[C@@H]1O	none (no result: Shiga inhibitor, Pf growth 48h, SARS PLpro yeast, Cycloheximide cs, Pf growth 96h)
Cc1nc(C(F)(F)F)ccc1C(=O)N1CCCC(C)(C(=O)O)C1 (stereo unspecified)	none (no result: Shiga inhibitor, Pf growth 48h, SARS PLpro yeast, Cycloheximide cs, Pf growth 96h)
Cc1ccc(CNCC(O)c2ccccc2)s1 (stereo unspecified)	Pf growth 48h 12µM, Cycloheximide cs 14
CCC(C(=O)NC(C)(C)C)N(Cc1ccco1)C(=O)CNS(=O)(=O)c1ccc(OC)cc1 (stereo unspecified)	none
Cc1ccc(C(=O)N/C(=C\c2cn(C)c3ccccc23)C(=O)NCCN2CCOCC2)cc1	Pf growth 48h inconclusive, Pf growth 96h inconclusive (no result: SARS PLpro yeast)
NC(Cc1ccc(C(F)(F)F)cc1)c1csc(Nc2ccc(S(N)(=O)=O)cc2)n1 (stereo unspecified)	none (no result: Shiga inhibitor, Pf growth 48h, SARS PLpro yeast, Cycloheximide cs, Pf growth 96h)
CC(C)(C)c1ccc(CN2CCN([C@H](c3ccccc3)c3ccc(Cl)cc3)CC2)cc1	Pf growth 48h 17µM, Pf growth 96h 7.6µM (no result: Shiga inhibitor, SARS PLpro yeast, Cycloheximide cs, AMA1 RON2 block)
N#Cc1ccc(Oc2ccc(S(=O)(=O)N3CCOCC3)cn2)cc1	Pf growth 48h inconclusive (no result: Shiga inhibitor, Cycloheximide cs)
Cc1ccccc1NC(=O)CCc1nnc2ccc(N3CCC4(CC3)OCCO4)nn12	none
O=C(N/N=C/c1ccoc1)c1cccc([N+](=O)[O-])c1	none
CN(C(=O)Nc1ccccc1)C1CCCc2ccccc21 (stereo unspecified)	Shiga inhibitor 71.5, Cycloheximide cs 19.3, Pf growth 96h inconclusive
c1ccc(CNc2ncnc3c2cnn3-c2ccccc2)cc1	Cycloheximide cs 12.9
O=C(NC(=S)NCCc1ccccn1)c1ccco1	Cycloheximide cs 23
CC(=O)NC1C(=O)Nc2c(C)cc(C)cc21 (stereo unspecified)	none
Cc1ccc(CNC(=O)COC(=O)c2ccc(S(=O)(=O)N(C)C)cc2)cc1	none
Cc1cccc(-n2ncc3c2CCCC3NC(=O)CC(F)(F)F)c1C (stereo unspecified)	none
COc1ccc(N2CCN(c3nc(NC(C)(C)C)nc(N4CCCCC4)n3)CC2)cc1	Pf growth 48h 1.85µM, AMA1 RON2 block inconclusive (no result: Pf growth 96h)
CCCCCCSc1ccc(-c2nc3ccc(C)cn3c2NCc2ccccc2)cc1OC	Pf growth 48h 5.22µM, Pf growth 96h 4.65µM (no result: Shiga inhibitor, Cycloheximide cs)
CC1=NOC(=O)/C1=C\c1ccc(-c2cccc(Cl)c2)o1	AMA1 RON2 block inconclusive
O=C(N/N=C/c1cccc(F)c1)c1ccc(Cl)cc1	Shiga inhibitor 119, Cycloheximide cs 44
